In a collection of fitness landscapes (doi:10.1038/s41467-024-54723-y) one finds TetR repression strength data, which are given here for 102 sequences.

Over roughly 18,000 sequences, “TetR repression strength (sort-seq, GFP reporter)” has its median near 0.23; the highest 2% begin near 0.68. This is one part of a sample in which the highest values are shown more often than they occur.

TetR (class B, Tn10), sequence (P04483 whole entry): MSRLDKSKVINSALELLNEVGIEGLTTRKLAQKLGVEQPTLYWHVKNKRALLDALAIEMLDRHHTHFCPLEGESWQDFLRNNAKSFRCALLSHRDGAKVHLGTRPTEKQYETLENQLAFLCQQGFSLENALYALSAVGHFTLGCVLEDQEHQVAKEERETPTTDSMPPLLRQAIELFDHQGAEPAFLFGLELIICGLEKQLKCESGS

This experiment deals with TetR (class B, Tn10) (UniProt P04483). Put plainly: TetR repression strength (sort-seq, GFP reporter) (relative to tetO2 = 1); higher = stronger repression. The settings on record: E. coli. A digest of the protocol:
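Escherichia coli SIG10-MAX cells carried a low-copy plasmid library in which eight operator positions were randomized between a constitutive promoter and sfGFP, and TetR was expressed constitutively. After 5 h of growth at 37 °C in LB with 50 µg/mL chloramphenicol, 10^6 cells were FACS-sorted into 13 fluorescence bins, and each bin was Illumina-sequenced. Repression strength was the top bin index plus one minus the read-weighted mean bin, divided by the value for the unaltered operator. Across three independent transformations, only library members with ≥30 reads in every replicate and a CV ≤0.5 were averaged.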
In turn, TCCCATGGAGTGTAAGAGA returned a TetR repression strength of 0.236.
The same measure for TCCCGATTAGTCTTTGAGA: 0.0932; for TCCCTGTCAGTGATTGAGA: 0.592; for TCCCGTCTAGTGAAGGAGA: 0.315.
The same measure for TCCCGACCAGTGCGGGAGA: 0.222; for TCCCGTCTAGTTCTAGAGA: 0.36; for TCCCTATAAGTCAGTGAGA: 0.427.
The same measure for TCCCCATTAGTCGCGGAGA: 0.241.
The sequence TCCCATAAAGTTCATGAGA came in with a TetR repression strength of 0.36.
Next, TCCCCAAAAGTAGATGAGA: 0.081; TCCCCCTAAGTTATAGAGA: 0.525.
As to TCCCCCCAAGTCGGCGAGA, the TetR repression strength is 0.00669.
For the sequence TCCCGGTCAGTCTGTGAGA, the TetR repression strength is 0.287.
The same measure for TCCCTCCGAGTAGGTGAGA: 0.222.
As for TCCCTATCAGTGCCAGAGA, the TetR repression strength was 0.743.
Sequence TCCCTCAGAGTAAAGGAGA showed a TetR repression strength of 0.218.
Next, TCCCTAGAAGTACTAGAGA: 0.152; TCCCCCCCAGTCTAGGAGA: 0.8.
As to TCCCGCTTAGTCCGTGAGA, the TetR repression strength was 0.183.
The same measure for TCCCGAGTAGTGGAGGAGA: 0.155.
The same measure for TCCCCAGGAGTGATGGAGA: 0.176; for TCCCTAACAGTCGGCGAGA: 0.163.
Next, TCCCAGACAGTCATTGAGA: 0.375; TCCCTCAGAGTGCTGGAGA: 0.475; TCCCACCAAGTACAGGAGA: 0.186.
In turn, TCCCGAATAGTATCAGAGA showed a TetR repression strength of 0.207.
Turning to TCCCTAGAAGTTACTGAGA, the TetR repression strength was 0.18.
In the case of TCCCGATCAGTGCAGGAGA, the TetR repression strength was 0.299.
Next, TCCCTGTCAGTGCTCGAGA: 0.534; TCCCGTCTAGTAGCAGAGA: 0.634.
The same measure for TCCCGGATAGTCTTTGAGA: 0.125.
The same measure for TCCCTATCAGTAATTGAGA: 0.787.
TCCCGTCTAGTTTCCGAGA came in with a TetR repression strength of 0.169.
The same measure for TCCCTCGAAGTTACCGAGA: 0.221; for TCCCTCGTAGTCTGAGAGA: 1.03.
The same measure for TCCCGGACAGTGAGAGAGA: 0.246; for TCCCAGTCAGTCCCAGAGA: 0.365; for TCCCTTAGAGTGGTAGAGA: 0.695.
Consider TCCCTAGTAGTTAGGGAGA, for which the TetR repression strength amounted to 0.192.
In the case of TCCCGCGAAGTTGGTGAGA, the TetR repression strength was found to be 0.202.
Next, TCCCTCGTAGTGAGTGAGA: 0.507; TCCCGTCGAGTGGGAGAGA: 0.494.
Turning to TCCCTAGAAGTGACGGAGA, the TetR repression strength came to 0.153.
Sequence TCCCCGAAAGTACAGGAGA gave a TetR repression strength of 0.259.
TCCCTTTAAGTAAGTGAGA returned a TetR repression strength of 0.247.
Consider TCCCGTTTAGTCGCGGAGA, for which the TetR repression strength is 0.215.
The same measure for TCCCGACCAGTTTCGGAGA: 0.0546; for TCCCTATAAGTTATAGAGA: 0.651; for TCCCGGGAAGTTGTGGAGA: 1.1.
On to TCCCGGACAGTCGTCGAGA, for which the TetR repression strength came to 0.892.
For TCCCGGAGAGTTAATGAGA, the TetR repression strength stood at 0.225.
In the case of TCCCGTCGAGTTTGAGAGA, the TetR repression strength was determined as 0.274.
Consider TCCCGGCGAGTAGACGAGA, for which the TetR repression strength stood at 1.03.
TCCCGGGAAGTCCTCGAGA came in with a TetR repression strength of 0.985.
Sequence TCCCGTATAGTCTGGGAGA had a TetR repression strength of 0.198.
The same measure for TCCCGATCAGTGTTAGAGA: 0.556; for TCCCGTCTAGTTAAGGAGA: 0.811; for TCCCCCGGAGTGGGCGAGA: 0.111.
Next, TCCCTCGTAGTTCGTGAGA: 0.105; TCCCCAGGAGTCTAGGAGA: 0.284.
Next, TCCCTTTGAGTAAATGAGA: 0.33; TCCCGATGAGTTAGAGAGA: 0.749.
Turning to TCCCAGCAAGTATGGGAGA, the TetR repression strength is 0.71.
The same measure for TCCCACAAAGTCAGTGAGA: 0.0709.
The same measure for TCCCATTTAGTGATCGAGA: 0; for TCCCTGTGAGTCGCAGAGA: 0.172; for TCCCTAACAGTGGAAGAGA: 0.299.
The same measure for TCCCAACTAGTCGAAGAGA: 0.267; for TCCCTATCAGTTACTGAGA: 0.698; for TCCCCCACAGTGAGGGAGA: 0.311.
TCCCAGAGAGTAGCAGAGA: the TetR repression strength worked out at 0.294.
As for TCCCTGTGAGTGCTCGAGA, the TetR repression strength was found to be 1.14.
Next, TCCCATTGAGTTGCTGAGA: 0.153; TCCCGGGGAGTGGGCGAGA: 0.225; TCCCTAGGAGTAACGGAGA: 0.183.
As for TCCCGGAAAGTCTAGGAGA, the TetR repression strength worked out at 0.216.
In the case of TCCCCGCTAGTTAAGGAGA, the TetR repression strength is 0.755.
The same measure for TCCCTCTCAGTTGATGAGA: 0.736.
The same measure for TCCCTATCAGTCCGAGAGA: 0.324; for TCCCTATCAGTTATTGAGA: 0.504; for TCCCCCCTAGTGGACGAGA: 0.178.
Sequence TCCCTATAAGTTGTGGAGA came in with a TetR repression strength of 0.201.
Sequence TCCCCATTAGTGGAGGAGA showed a TetR repression strength of 0.275.
The same measure for TCCCAATCAGTAACGGAGA: 0.802; for TCCCTTGGAGTGGTAGAGA: 0.172.
Next, TCCCGGTCAGTCTGCGAGA: 0.194; TCCCTATTAGTGACTGAGA: 0.345; TCCCTAGTAGTTGTGGAGA: 0.283.
The sequence TCCCCACCAGTATCAGAGA returned a TetR repression strength of 0.697.
The same measure for TCCCGTCAAGTGGATGAGA: 0.109; for TCCCAATCAGTTTAAGAGA: 0.368; for TCCCCAGGAGTGTCTGAGA: 0.273.
Next, TCCCTCGAAGTGCGGGAGA: 0.25; TCCCCCGCAGTGCATGAGA: 0.385.
For the sequence TCCCAAACAGTGACAGAGA, the TetR repression strength was found to be 0.622.
Sequence TCCCTTGTAGTGAATGAGA registered a TetR repression strength of 0.277.
In the case of TCCCTATTAGTAATTGAGA, the TetR repression strength came to 0.416.
The same measure for TCCCGTGTAGTGATCGAGA: 0.209.
Next, TCCCTTATAGTGCCTGAGA: 0.162.
Next, TCCCAATCAGTGACAGAGA: 0.723.
For the sequence TCCCCTATAGTATAGGAGA, the TetR repression strength was 0.0691.
The sequence TCCCGATAAGTAGCGGAGA had a TetR repression strength of 0.234.
